Laboratory results reported in PubChem BioAssay (Tox21).
Results filed as inconclusive are left out. Active and inactive are the calls of the source. Calls come from the whole dose curve.

assay: qHTS assay to identify small molecule agonists or antagonists of the thyroid stimulating hormone receptor (TSHR) signaling pathway - wild type cell line counter screen (AID 1259384); conditions: HEK293 wild type, cAMP HTRF counter-screen; series mostly up to 92.4 µM
Source text: U.S. Tox21 Program National Center for Advancing Translational Sciences [NCATS] NIH Chemical Genomics Center [NCGC] U.S. Environmental Protection Agency [EPA] National Institutes of Environmental Health Sciences [NIEHS] National Toxicology Program [NTP] U.S. Food and Drug Administration [FDA] Tox21 Assay Overview: TSHR is the receptor for thyrotropin (thyroid stimulating hormone or TSH), a member of the glycoprotein hormone family. TSH is released by the anterior pituitary gland and is the main regulator of thyroid gland growth and development. Upon binding circulating thyrotropin, a G-protein signal cascade activates adenylyl cyclase and […] cAMP concentration is increased. cAMP is a key second messenger involved extensively in cellular signal transduction pathways associated with the majority of G-protein coupled receptors (GPCRs). The activation of these GPCRs by neurotransmitters, lipids, nucleotides, peptides and hormones results in the activation or the inhibition of plasma membrane-bound adenylate cyclase through heterotrimeric G-proteins. A cell-based TSHR-Hek293 assay can be used to identify TSHR agonists. To eliminate the false positive compounds identified from screening a cell-based TSHR-Hek293 cell line, cAMP assay in a wild type Hek293 cells was used as a counter screening.
Tox21 Assay Protocol Summary: Hek293 cells (wild type) were dispensed at 800 cells/4 uL/well in 1536-well white plates using a Multidrop dispenser. After the assay plates were incubated at a 37 C/5% CO2 incubator for 18 hrs, 23 nL of compounds dissolved in DMSO, positive controls or DMSO only was transferred to the assay plate by a pin tool, followed by 1 ul medium containing Ro20-1724. After 30 min of incubation at room temperature, 2.5 ul/well of cAMP-d2 and 2.5 ul/well of anti-cAMP-cryptate were added respectively into the assay plates using a Flying Reagent Dispenser. The plates were incubated at room temperature for 1 hr. The fluorescence intensity in the plates was measured using an Envision plate reader. Each test compound was measured at 15 concentrations and in triplicates.

Compound	outcome
N=C(N)[Se]	inactive
CCOC(=O)C(SP(=S)(OC)OC)c1ccccc1 (stereo not given)	inactive
Cc1ccc(S(=O)(=O)N[C@@H](CCCCN)C(=O)CCl)cc1	inactive
CC(C)NCC(O)c1ccc([N+](=O)[O-])cc1 (stereo not given)	inactive
CCC(C)C(C)(COC(N)=O)COC(N)=O (stereo not given)	inactive
O=CCCl	inactive
C=C(C)[C@H]1CN[C@H](C(=O)O)[C@H]1CC(=O)O	inactive
C[C@@H](N)[C@@H](O)c1ccccc1	inactive
O=P(O)(O)c1ccccc1	inactive
COc1cccc([C@@]2(O)CCCC[C@@H]2CN(C)C)c1	inactive
O=[N+]([O-])c1cccc(CCl)c1	inactive
CCCN1CCC[C@@H]2Cc3nc(N)ncc3C[C@H]21	inactive
O=C(Cl)OCc1ccccc1	inactive
CCCCCCCCBr	inactive
CCCOC(=O)c1cncn1C(C)c1ccccc1 (stereo not given)	inactive
CCOC(=O)COc1ccc(Cl)cc1Cl	inactive
O=C(Cl)C(Cl)Cl	inactive
CN(C)C(=O)Oc1cc(OC(=O)N(C)C)cc(C(O)CNC(C)(C)C)c1 (stereo not given)	inactive
CCc1cc(OC)c(C[C@H](C)N)cc1OC	inactive
CON(C)C(=O)Nc1ccc(Br)c(Cl)c1	inactive

Compound	outcome
COC[C@@H](NC(C)=O)C(=O)NCc1ccccc1	inactive
CNC(=O)Oc1cc(C)c(N(C)C)c(C)c1	inactive
C=C1C[C@@H]2[C@H](CC[C@]3(C)C(=O)CC[C@@H]23)[C@@]2(C)C=CC(=O)C=C12	inactive
CCCCCCC1CCOC1=O (stereo not given)	inactive
CC[C@H](O)C(C[C@H](C)N(C)C)(c1ccccc1)c1ccccc1	inactive
C1CN2CCC1CC2	inactive
CCN[C@@H](C)Cc1ccccc1	inactive
CCOC(=O)NC(C)(C)Cc1ccc(Cl)cc1	inactive
CON(C)C(=O)Nc1ccc(Br)cc1	inactive
ClCCCCCCCl	inactive
CCOC(=O)Nc1cccc(OC(=O)Nc2ccccc2)c1	inactive
O=C(CCl)NCO	inactive
O=c1[nH]c2ccccc2o1	inactive
COc1ccc(C=O)cc1O	inactive
CCC1(CC)C(=O)C=CNC1=O	inactive
COP(=O)(OC)O/C(C)=C/C(=O)N(C)C	inactive
CCNc1nc(NCC)nc(SC)n1	inactive
CC(Cc1ccccc1)NCCn1cnc2c1c(=O)n(C)c(=O)n2C (stereo not given)	inactive
O=C(Cl)C(Cl)(Cl)Cl	inactive
CS(=O)(=O)Cl	inactive
